Results reported in PubChem BioAssay (EPA / NIEHS).
Active and inactive are the calls of the source. Rule for the calls: active = hit-call score of the fitted dose curve at least 0.9, where 1 is the maximum; inactive = score below 0.9.

What was measured:
[1] = APR_HepG2_CellCycleArrest_24hr: Apredica 24-hour HepG2 Assay for Cell Cycle Arrest (AID 2282905); settings: imaging, actives raise or lower the signal;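 note: cell cycle arrest scored as ratio of 2N to 4N nuclear DNA content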
Outline: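 HepG2 cells were exposed to compounds at 0.39–200 uM (ten concentrations, duplicate) in 0.5% v/v DMSO for 24 hr. After formaldehyde fixation and Triton permeabilization, Hoechst 33342-stained nuclei were imaged at 20x; DNA content was quantified, with bidirectional fitting against DMSO.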

[2] = APR_HepG2_NuclearSize_24hr: Apredica 24-hour HepG2 Assay for Nuclear Size (AID 2282907); settings: high-content imaging, actives raise or lower the signal
Outline: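 HepG2 human liver cells were exposed for 24 hr to compounds at 0.39–200 uM (ten concentrations, duplicate) in 0.5% v/v DMSO. They were then formaldehyde-fixed, Triton-permeabilized and Hoechst 33342-stained, and nuclear diameter was imaged at 20x. Bidirectional fits were made against DMSO.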

[3] = APR_HepG2_CellLoss_24hr: Apredica 24-hour HepG2 Assay for Cell Loss (AID 2282908); settings: high-content imaging;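 for AC50: fit in both directions so a hit may be cell loss or gain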
Outline: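 Compounds were tested at 0.39–200 uM in duplicate with 0.5% v/v DMSO final. Cells were then fixed in 3.7% formaldehyde, Hoechst 33342 nuclei were imaged at 20x by HCS, and cell number was fitted bidirectionally against DMSO.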

[4] = APR_HepG2_MicrotubuleCSK_24hr: Apredica 24-hour HepG2 Assay for Microtubule CSK Stabilty (AID 2282909); settings: HepG2 microtubule cytoskeleton imaging, actives raise or lower the signal
Outline: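 HepG2 cells exposed 24 h to compounds at 0.39–200 uM (duplicate, 0.5% v/v DMSO final), then fixed, permeabilized and immunostained for alpha-tubulin with Hoechst 33342. Cytoskeleton imaged at 20x; bidirectional fit versus DMSO baseline.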

[5] = APR_HepG2_MitoticArrest_24hr: Apredica 24-hour HepG2 Assay for Mitotic Arrest (AID 2282910); settings: high-content imaging, actives raise or lower the signal
Outline: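 Compounds are dosed onto HepG2 cells across ten concentrations up to 200 uM for 24 hr. Cells are then fixed in 3.7% formaldehyde, permeabilised, and labelled for phospho-histone H3 and nuclei; images are scored by cell cycle analysis and fitted bidirectionally relative to DMSO.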

[6] = APR_HepG2_MitoMass_24hr: Apredica 24-hour HepG2 Assay for Mitochondrial Mass (AID 2282912); settings: high-content imaging, actives raise or lower the signal
Outline: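 Human HepG2 liver cells were exposed for 24 hr to compounds at 0.39–200 uM (duplicates, 0.5% v/v DMSO final). They were stained live with 250 nM MitoTracker Red CMXRos for 30 min, fixed in 3.7% formaldehyde, and imaged by HCS fluorescence; signals were fitted bidirectionally against DMSO.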

[7] = APR_HepG2_CellCycleArrest_72hr: Apredica 72-hour HepG2 Assay for Cell Cycle Arrest (AID 2282914); settings: high-content imaging, actives raise or lower the signal
Outline: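 Read-out is Hoechst-stained nuclear DNA content measured by automated fluorescence imaging (20x, six images per well), fitted in both directions relative to DMSO. Human HepG2 liver cells received 0.39–200 uM compound for 72 hr at 0.5% v/v DMSO.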

[8] = APR_HepG2_MitoMembPot_24hr: Apredica 24-hour HepG2 Assay for Mitochondrial Membrane Potential (AID 2282911); settings: imaging, actives raise or lower the signal
Outline: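 Cells are dosed for 24 hr across 0.39 to 200 uM with solvent held at 0.5% DMSO. They are then stained with 250 nM MitoTracker Red CMXRos for 30 min, fixed in 3.7% formaldehyde and imaged.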

[9] = APR_HepG2_p53Act_24hr: Apredica 24-hour HepG2 Assay for p53 Activation (AID 2282913); settings: high-content imaging, actives raise or lower the signal;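 note: p53 protein immunofluorescence averaged per cell in HepG2 with Hoechst nuclei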
Outline: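 Human HepG2 liver cells; 24 hr cpd treatment, 0.39–200 uM, 0.5% DMSO final. Fixed in 3.7% formaldehyde, permeabilized with 0.5% Triton X-100, stained with anti-p53/Cy5 plus Hoechst 33342. Six images per well at 20x; gain or loss vs DMSO.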

Compound	outcome [1]	outcome [2]	outcome [3]	outcome [4]	outcome [5]	outcome [6]	outcome [7]	outcome [8]	outcome [9]	AC50 [7]	AC50 [3]	AC50 [5]	AC50 [8]	AC50 [9]	AC50 [1]
NCCO	inactive	inactive	inactive	inactive	inactive	inactive	inactive	–	–	–	–	–	–	–	–
C=CCc1ccc(O)c(OC)c1	inactive	inactive	inactive	inactive	inactive	inactive	inactive	inactive	inactive	–	–	–	–	–	–
Cc1c(C(=O)O)c(O)cc2c1C(=O)c1c(O)c([C@@H]3O[C@H](CO)[C@@H](O)[C@H](O)[C@H]3O)c(O)c(O)c1C2=O	inactive	inactive	inactive	inactive	inactive	inactive	inactive	inactive	–	–	–	–	–	–	–
CCCCCCCCCCO	inactive	inactive	inactive	inactive	inactive	inactive	–	–	inactive	–	–	–	–	–	–
Cc1ccc(N(C)C)cc1	inactive	inactive	inactive	inactive	inactive	inactive	inactive	–	–	–	–	–	–	–	–
Cc1nc(C)nc(N2C[C@@H](C)N(c3ccnc([C@@H](C)O)n3)[C@@H](C)C2)n1	inactive	inactive	inactive	inactive	inactive	inactive	inactive	–	inactive	–	–	–	–	–	–
Cc1oc(-c2ccccc2)nc1CCOc1cccc2c1ccn2CCC(=O)O	inactive	inactive	inactive	inactive	inactive	inactive	–	–	–	–	–	–	–	–	–
Oc1ccc2c(c1)OC[C@@H](N1CCC(O)(c3ccc(F)cc3)CC1)[C@H]2O	inactive	inactive	inactive	inactive	inactive	inactive	inactive	–	inactive	–	–	–	–	–	–
Cc1cccc(Nc2cc(Cl)nc(SCC(=O)O)n2)c1C	inactive	inactive	inactive	inactive	inactive	inactive	inactive	inactive	–	–	–	–	–	–	–
COCCOCCOC	inactive	inactive	inactive	inactive	inactive	inactive	inactive	inactive	inactive	–	–	–	–	–	–
COc1ccc(C)cc1N	inactive	inactive	inactive	inactive	inactive	inactive	–	–	inactive	–	–	–	–	–	–
Cc1ccccc1Cl	inactive	inactive	inactive	inactive	inactive	inactive	inactive	inactive	–	–	–	–	–	–	–
Cc1ccc(C)c(O)c1C	inactive	inactive	inactive	inactive	inactive	inactive	–	inactive	–	12 µM (active)	–	–	–	–	–
O=C(O)CCCCC(=O)O	inactive	inactive	inactive	inactive	inactive	inactive	inactive	–	–	–	–	–	–	–	–
Oc1ccc2ccccc2c1N=Nc1ccccc1	inactive	inactive	–	inactive	–	inactive	–	–	–	0.813 µM (active)	34 µM (active)	27.1 µM (active)	–	–	–
C=CCOC(=O)c1ccccc1C(=O)OCC=C	inactive	inactive	inactive	inactive	inactive	inactive	inactive	inactive	inactive	–	–	–	–	–	–
COc1cc(/C=C/C(=O)CC(=O)/C=C/c2ccc(O)c(OC)c2)ccc1O	inactive	inactive	–	inactive	–	inactive	inactive	–	–	–	38 µM (active)	56.1 µM (active)	48 µM (active)	84.6 µM (active)	–
CC1(C)CC(N=C=O)CC(C)(CN=C=O)C1 (configuration not stated)	inactive	inactive	inactive	inactive	inactive	inactive	–	inactive	inactive	92.5 µM (active)	–	–	–	–	–
CC1(C)NC(=O)NC1=O	inactive	inactive	inactive	inactive	inactive	inactive	inactive	inactive	inactive	–	–	–	–	–	–
CC=Cc1ccc(O)c(OC)c1	–	inactive	inactive	inactive	inactive	inactive	–	–	inactive	–	–	–	–	–	105 µM (active)
